Inconclusive results are not listed. Calls of active or inactive are those of the source. Calls come from the whole dose curve; as a rule, active = well fitted inhibition curve with a large enough effect; inconclusive = small, poorly fitted or top-dose-only effect; inactive = flat fitted curve, though single readings scatter.
experiment: P-glycoprotein substrates identified in KB-8-5-11 adenocarcinoma cell line, qHTS therapeutic library screen (AID 1346987); settings: KB-8-5-11 (P-gp overexpressing) viability, CellTiter-Glo, 72 h; series mostly up to 44.5 µM; activity change, negative = cytotoxicity: at the top concentration; note: nearly all actives have a fitted effect of over 65% in size
Procedure, shortened: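 Luminescence from CellTiter-Glo, read 5 min after addition, quantified survival of KB-8-5-11 (P-gp-overexpressing) cells exposed to compounds for 72 h. AC50 was derived from concentration-response curves.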
% is set by controls: 0 for no effect and ±100 for the full control effect.

SMILES	outcome	activity change, negative = cytotoxicity
CC1=C(CO)CC(C(C)C2CCC3C4CC=C5CC(OC6OC(COC7OC(CO)C(O)C(O)C7O)C(O)C(O)C6O)CC(O)C5(C)C4CCC23C)OC1=O (centres undefined)	inactive [at 17.3 µM]	
CC1=CC(=O)CC(C)(C)C1CCC(C)O[C@@H]1O[C@H](CO)[C@@H](O)[C@H](O)[C@H]1O (some centres undefined)		8.85% (inactive)
CC1(C)CC[C@]2(C(=O)O[C@@H]3O[C@H](CO[C@@H]4O[C@H](CO)[C@@H](O)[C@H](O)[C@H]4O)[C@@H](O)[C@H](O[C@@H]4O[C@H](CO)[C@@H](O)[C@H](O)[C@H]4O)[C@H]3O)[C@H](O)C[C@]3(C)C(=CCC4[C@@]5(C)CC[C@H](O[C@@H]6OC[C@@H](O)[C@H](O)[C@H]6O)[C@@](C)(C(=O)O)C5CC[C@]43C)[C@@H]2C1 (some centres undefined)	inactive [at 9.29 µM]	
NC(=O)c1ccc(F)c2c1C[C@@H](N(C1CCC1)C1CCC1)CO2		6.81% (inactive)
O=C(O)c1ccnc2cc(-c3nc4ccccc4n3CCN3CCCCC3)sc12		5.43% (inactive)
C/C(=C/CO)CC[C@H]1[C@]2(C)C[C@H](O)CC(C)(C)[C@H]2CC[C@]1(C)O		4.85% (inactive)
C[C@H]1CC(=O)C2=C(C1)C(O)C(O)[C@@]1(O)[C@H]2C(=O)c2cccc(O)c2[C@@H]1O (some centres undefined)		1.42% (inactive)
CSCC1OC(n2cnc3c(=O)[nH]cnc32)C(O)C1O (centres undefined)		4.49% (inactive)
CCOC(=O)C(CCc1ccccc1)NC(C)C(=O)N1Cc2ccccc2CC1C(=O)O (centres undefined)		-4.76% (inactive)
COc1cc(C[C@@]2(O)CO[C@@H](c3ccc(O[C@@H]4O[C@H](CO)[C@@H](O)[C@H](O)[C@H]4O)c(OC)c3)[C@H]2CO)ccc1O	inactive [at 17.3 µM]	
CC1=C2CC(=O)C(C)CC/C=C(\C)CC2OC1=O (centres undefined)	inactive	
CC(C)=C1CC2[C@](C)(CC[C@@H](OC(=O)C3(C)OC3C)[C@@]2(C)O)CC1=O (some centres undefined)	inactive	
CCN(CCN(C)C)C(=O)CNCc1cc(C(N)=O)ccn1	inactive	
C/C=C(\C)C(=O)OC[C@H]1O[C@@H](O[C@H]2[C@@H](O[C@H]3O[C@H](CO)[C@@H](O)[C@H](O)[C@H]3O[C@@H]3O[C@H](CO)[C@@H](O)[C@H](O)[C@H]3O)O[C@H](COC(=O)/C(C)=C/C)[C@@H](O)[C@@H]2O)[C@H](O)[C@@H](O)[C@@H]1O	inactive [at 9.29 µM]	
CC1(C)CC[C@]2(C(=O)O[C@@H]3O[C@H](CO)[C@@H](O)[C@H](O)[C@H]3O)CC[C@]3(C)C(=CCC4[C@@]5(C)C[C@H](O)[C@H](O[C@@H]6OC[C@@H](O)[C@H](O)[C@H]6O)[C@@](C)(CO)C5CC[C@]43C)C2C1 (some centres undefined)	inactive [at 9.29 µM]	
COc1ccc2[nH]c(S(=O)Cc3ncc(C)c(OC)c3C)nc2c1 (centres undefined)		-10.2% (inactive)
CCCC(C(=O)O)c1c(C)nc2ccc(Cl)cc2c1-c1ccccc1 (centres undefined)		1.68% (inactive)
CCC(=O)N1CCc2cc(OC)c(O)cc2C1		4.69% (inactive)
CN1CCCC1Cc1c[nH]c2ccc(CCS(=O)(=O)c3ccccc3)cc12 (centres undefined)		-18.3% (inactive)
CO[C@@H]1[C@]2(O)C(=O)N3/C=C\C(C)(C)c4[nH]c5ccccc5c4/C=C\3C(=O)N2[C@]23[C@H](CO)C(C)(C)N2c2ccccc2[C@]13O	inactive [at 17.3 µM]	

SMILES	outcome	activity change, negative = cytotoxicity
CC(C)c1ccc2c(c1)CCC1[C@](C)(C(=O)O)CCC[C@]21C (some centres undefined)		1.76% (inactive)
NC(=O)NCCCC(NC(=O)Cc1ccccc1)C(=O)O (centres undefined)		8.32% (inactive)
C[C@]12CCC[C@](C)(C(=O)O)C1CCC13CC(CO)C(CCC12)C3 (some centres undefined)	inactive	
CC(=O)OCC1OC(O[C@H]2CC[C@]34C[C@]35CC(O)[C@]3(C)[C@@H]([C@H](C)CC/C=C(\C)C(=O)O)C(O)C[C@@]3(C)C5CC[C@H]4C2(C)C)C(O)C(O)C1OC1OCC(O)C(O)C1O (some centres undefined)	inactive [at 9.29 µM]	
CN1CCc2cc(Cl)c(O)cc2[C@@H](c2cccc3c2OCC3)C1		-17.6% (inactive)
C=C1CC[C@@]2(OC1)O[C@H]1CC3C4CC=C5C[C@@H](O[C@@H]6O[C@@H](C)[C@H](O)[C@@H](O)[C@H]6O)C[C@@H](O[C@@H]6O[C@H](C)[C@H](O)[C@H](O)[C@H]6O[C@@H]6O[C@@H](C)[C@H](O)[C@@H](O)[C@H]6O)[C@]5(C)C4CC[C@]3(C)[C@H]1[C@@H]2C (some centres undefined)		5.67% [at 9.29 µM] (inactive)
C[C@@H](NC(=O)c1cc(C(=O)N[C@@H](Cc2ccccc2)[C@H](O)CNC2CC2)cc(N(C)S(C)(=O)=O)c1)c1ccccc1		5.37% (inactive)
CC1=CC(=O)CC(C)(C)C1CO[C@@H]1O[C@H](CO)[C@@H](O)[C@H](O)[C@H]1O (some centres undefined)		4.77% (inactive)
CC1(C(=O)O)CCCC2(C)C3CCC4CC3(CCC12)CC4(O)CO (centres undefined)		-1.07% (inactive)
COc1ccc(NC(=O)c2ccc(-c3ccc(C(N)=O)cc3C)cc2)cc1N1CCN(C)CC1	inactive	
C[C@@H]1O[C@@H](OC(=O)Cc2ccccc2)[C@H](O)[C@H](O)[C@H]1O		5.01% (inactive)
C=C1CC2C3(C)C=CC(=O)OC(C)(C)C3CC(OC(C)=O)C2(C)C2C(=O)OC(C)C(=O)C12C (centres undefined)		0.368% [at 17.3 µM] (inactive)
CC(=O)OC[C@]12[C@@H](OC(=O)c3ccoc3)C[C@@H]3[C@@H](OC(C)=O)[C@]1(OC3(C)C)[C@@](C)(O)C[C@H](OC(=O)c1ccoc1)[C@@H]2OC(=O)c1ccoc1		-11.7% [at 17.3 µM] (inactive)
COC(=O)C1=C[C@@H](O)[C@@H](O)[C@H](O[C@@H]2O[C@H](CO)[C@@H](O)[C@H](O)[C@H]2OC(=O)/C=C/c2ccccc2)C1		2.09% [at 17.3 µM] (inactive)
COc1cc(Nc2nc3c(s2)CCCC3c2ccccc2)ccc1-n1cnc(C)c1 (centres undefined)		-10.2% [at 9.29 µM] (inactive)
Cc1ccccc1N1CCN(S(=O)(=O)C[C@]23CC[C@H](C[C@@H]2NC(=O)[C@@H](N)CCS(C)(=O)=O)C3(C)C)CC1		5.06% (inactive)
COc1cc(O)cc2c1C(=O)OC(C)C2 (centres undefined)	inactive	
CNC(C)C(=O)NC(C(=O)N1CCCC1C(=O)Nc1cccc2ncccc12)C(C)C (centres undefined)	inactive	
CN1CCN(C(=O)c2cc3cc(Cl)ccc3[nH]2)CC1	inactive	

— PubChem BioAssay (NCATS)
